Calls of active or inactive are those of the source. How the source made its calls: active means hit-call score of the fitted dose curve at least 0.9, where 1 is the maximum; inactive means score below 0.9.
read-out: Pro-epidermal growth factor (Homo sapiens) (UniProt P01133); experiment: LTEA_HepaRG_EGF: Life Technologies and Expression Analysis (LTEA) Assay for Epidermal growth factor (EGF) using HepaRG (AID 2283489); conditions: mRNA level, 48 h; actives raise or lower the signal
In short: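 EGF transcript measured by Fluidigm TaqMan qRT-PCR with three housekeeping genes for normalization, 48 h after dosing HepaRG cultures in duplicate (top 100 uM, half-log steps, 0.5% DMSO vehicle). Gain or loss relative to DMSO fitted.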

SMILES | outcome | AC50
Cc1cc(C)nc(Nc2ccccc2)n1 | inactive | –
C=C(C)CN(CC)c1c([N+](=O)[O-])cc(C(F)(F)F)cc1[N+](=O)[O-] | inactive | –
Cc1ccc(N=CN(C)C=Nc2ccc(C)cc2C)c(C)c1 | inactive | –
CN=C=S | inactive | –
CSC(=O)c1c(C(F)F)nc(C(F)(F)F)c(C(=O)SC)c1CC(C)C | inactive | –
CC(C)N1C(=O)c2ccccc2NS1(=O)=O | inactive | –
CCOP(=S)(OCC)Oc1nc(Cl)n(C(C)C)n1 | inactive | –
Clc1nc(Cl)nc(Nc2ccccc2Cl)n1 | inactive | –
CC1(C)C(C(=O)OC(C#N)c2cccc(Oc3ccccc3)c2)C1(C)C (configuration not stated) | inactive | –
COP(=O)(OC)O/C(C)=C/C(=O)N(C)C | inactive | –
COc1ccc(-c2ccccc2)cc1NNC(=O)OC(C)C | inactive | –
OC(c1ccc(Cl)cc1)(c1ccc(Cl)cc1)C(Cl)(Cl)Cl | inactive | –
CCCC(=NOCC)C1=C(O)CC(CC(C)SCC)CC1=O (configuration not stated) | inactive | –
CO/N=C(/C1=NOCCO1)c1ccccc1Oc1ncnc(Oc2ccccc2Cl)c1F | inactive | –
CCN(CC)C(=O)C(C)Oc1cccc2ccccc12 (configuration not stated) | inactive | –
CCCCC(C#N)(Cn1cncn1)c1ccc(Cl)cc1 (configuration not stated) | inactive | –
N#CN=C1SCCN1Cc1ccc(Cl)nc1 | inactive | –
CNC(=O)N(C)c1nnc(C(C)(C)C)s1 | inactive | –
O=C(Nc1ccccc1-c1ccc(Cl)cc1)c1cccnc1Cl | inactive | –
O=P(O)(O)CCCl | inactive | –
Cn1c(-c2ccccc2)cc(-c2ccccc2)[n+]1C | – | 81.3 µM (active)
COC(=O)NS(=O)(=O)c1ccc(N)cc1 | inactive | –
